Measurements from the supplement of paper PMC11732987, “Enantioselective OTUD7B fragment discovery through chemoproteomics screening and high-throughput optimisation” (Communications Chemistry, 2025).

Key:
Assay in all cases: log2 ratio of Biotin-Ahx-Ub-VS probe labelling (fragment/DMSO); higher = less target engagement (more negative = stronger competition), active = hit call of the paper (q ≤ 0.05, log2 ratio ≤ -1)
Conditions in all cases: compound concentration: 200 uM; treatment time: 3 h
OTUD6B = biological target: T1, OTUD6B (UniProt Q8N6M0)
T1 sequence (whole entry): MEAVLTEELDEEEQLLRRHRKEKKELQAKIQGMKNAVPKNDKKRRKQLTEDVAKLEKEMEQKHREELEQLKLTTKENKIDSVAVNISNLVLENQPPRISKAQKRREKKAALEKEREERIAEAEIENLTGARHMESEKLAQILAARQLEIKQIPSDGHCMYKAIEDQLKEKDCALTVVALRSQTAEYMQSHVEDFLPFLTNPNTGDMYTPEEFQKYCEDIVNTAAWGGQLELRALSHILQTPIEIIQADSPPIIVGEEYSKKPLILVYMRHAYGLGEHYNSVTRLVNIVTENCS
In short: (§1)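 Average log2 ratios of fragment over vehicle were obtained by unpaired t-test from global-median-normalised Spectronaut label-free quantities. Proteins with ≥2 unique peptides were included. HEK293T lysate (495 µg per sample) was treated in triplicate with fragment at 200 µM or vehicle for 3 h, then with Biotin-Ahx-Ub-VS at 0.5 µM final for 1 h, and labelled DUBs were NeutrAvidin-enriched and run by diaPASEF LC-MS/MS.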

OTUD7B = biological target: T2, OTUD7B (UniProt Q6GQQ9)
T2 sequence (whole entry): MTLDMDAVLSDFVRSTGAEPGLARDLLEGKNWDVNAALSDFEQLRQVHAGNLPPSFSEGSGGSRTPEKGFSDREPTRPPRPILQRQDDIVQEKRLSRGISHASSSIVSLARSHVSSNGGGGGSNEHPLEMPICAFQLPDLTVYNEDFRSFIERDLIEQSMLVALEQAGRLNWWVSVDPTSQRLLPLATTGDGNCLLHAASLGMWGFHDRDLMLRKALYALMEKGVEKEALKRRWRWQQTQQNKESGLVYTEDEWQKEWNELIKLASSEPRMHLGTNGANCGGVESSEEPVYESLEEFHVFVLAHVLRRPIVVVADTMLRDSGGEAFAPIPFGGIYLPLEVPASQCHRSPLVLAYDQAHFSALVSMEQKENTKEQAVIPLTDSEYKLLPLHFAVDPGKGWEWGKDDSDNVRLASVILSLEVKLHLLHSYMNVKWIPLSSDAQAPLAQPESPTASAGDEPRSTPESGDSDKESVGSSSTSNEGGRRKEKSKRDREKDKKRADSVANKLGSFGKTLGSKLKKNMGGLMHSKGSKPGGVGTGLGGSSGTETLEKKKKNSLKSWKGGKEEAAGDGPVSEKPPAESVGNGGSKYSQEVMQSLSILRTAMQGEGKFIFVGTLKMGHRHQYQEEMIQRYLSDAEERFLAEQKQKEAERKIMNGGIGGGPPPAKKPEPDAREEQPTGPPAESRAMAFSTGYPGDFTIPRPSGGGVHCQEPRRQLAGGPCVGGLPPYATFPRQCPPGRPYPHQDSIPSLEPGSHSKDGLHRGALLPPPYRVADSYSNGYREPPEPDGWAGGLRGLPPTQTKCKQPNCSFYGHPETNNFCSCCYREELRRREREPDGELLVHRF
In short: as §1

PRPF8 = PRPF8 (UniProt Q6P2Q9)
In short: as §1

PSMD7 = biological target: T3, PSMD7 (UniProt P51665)
T3 sequence (whole entry): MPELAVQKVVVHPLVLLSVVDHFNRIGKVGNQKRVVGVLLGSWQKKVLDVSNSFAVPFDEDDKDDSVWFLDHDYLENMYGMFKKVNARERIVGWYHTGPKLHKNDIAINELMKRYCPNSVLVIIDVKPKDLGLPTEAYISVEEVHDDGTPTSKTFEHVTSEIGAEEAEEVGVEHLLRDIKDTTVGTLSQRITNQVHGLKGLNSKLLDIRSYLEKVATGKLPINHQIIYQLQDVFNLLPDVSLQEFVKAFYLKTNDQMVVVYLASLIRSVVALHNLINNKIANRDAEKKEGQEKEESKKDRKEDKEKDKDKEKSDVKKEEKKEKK
In short: as §1

UCHL1 = UCHL1 (UniProt P09936)
Chain of UCHL1 (P09936 whole entry, looked up): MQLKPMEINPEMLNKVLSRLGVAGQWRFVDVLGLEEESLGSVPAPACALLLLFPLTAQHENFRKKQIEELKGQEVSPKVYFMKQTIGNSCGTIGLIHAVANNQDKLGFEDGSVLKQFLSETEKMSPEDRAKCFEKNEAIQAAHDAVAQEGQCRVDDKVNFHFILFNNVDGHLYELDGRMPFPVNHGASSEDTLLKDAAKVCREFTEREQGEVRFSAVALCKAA
In short: as §1

UCHL3 = biological target: T4, UCHL3 (UniProt P15374)
T4 sequence (whole entry): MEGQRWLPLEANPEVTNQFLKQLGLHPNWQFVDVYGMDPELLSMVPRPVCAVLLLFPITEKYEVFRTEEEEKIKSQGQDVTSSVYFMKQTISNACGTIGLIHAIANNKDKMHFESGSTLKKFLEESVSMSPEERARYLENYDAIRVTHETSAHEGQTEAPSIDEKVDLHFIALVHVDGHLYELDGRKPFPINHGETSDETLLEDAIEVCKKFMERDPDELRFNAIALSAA
In short: as §1

UCHL5 = biological target: T5, UCHL5 (UniProt Q9Y5K5)
T5 sequence (whole entry): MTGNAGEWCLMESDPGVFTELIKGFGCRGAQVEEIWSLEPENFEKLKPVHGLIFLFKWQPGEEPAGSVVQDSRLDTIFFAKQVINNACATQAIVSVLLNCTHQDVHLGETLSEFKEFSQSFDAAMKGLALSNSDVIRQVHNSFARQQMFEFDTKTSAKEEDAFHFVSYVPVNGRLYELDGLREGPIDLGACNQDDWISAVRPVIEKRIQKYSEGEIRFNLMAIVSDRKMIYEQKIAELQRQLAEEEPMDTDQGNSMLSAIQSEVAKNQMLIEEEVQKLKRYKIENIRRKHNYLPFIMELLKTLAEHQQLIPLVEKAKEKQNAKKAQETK
In short: as §1

USP10 = USP10 (UniProt Q14694)
Chain of USP10 (Q14694 whole entry): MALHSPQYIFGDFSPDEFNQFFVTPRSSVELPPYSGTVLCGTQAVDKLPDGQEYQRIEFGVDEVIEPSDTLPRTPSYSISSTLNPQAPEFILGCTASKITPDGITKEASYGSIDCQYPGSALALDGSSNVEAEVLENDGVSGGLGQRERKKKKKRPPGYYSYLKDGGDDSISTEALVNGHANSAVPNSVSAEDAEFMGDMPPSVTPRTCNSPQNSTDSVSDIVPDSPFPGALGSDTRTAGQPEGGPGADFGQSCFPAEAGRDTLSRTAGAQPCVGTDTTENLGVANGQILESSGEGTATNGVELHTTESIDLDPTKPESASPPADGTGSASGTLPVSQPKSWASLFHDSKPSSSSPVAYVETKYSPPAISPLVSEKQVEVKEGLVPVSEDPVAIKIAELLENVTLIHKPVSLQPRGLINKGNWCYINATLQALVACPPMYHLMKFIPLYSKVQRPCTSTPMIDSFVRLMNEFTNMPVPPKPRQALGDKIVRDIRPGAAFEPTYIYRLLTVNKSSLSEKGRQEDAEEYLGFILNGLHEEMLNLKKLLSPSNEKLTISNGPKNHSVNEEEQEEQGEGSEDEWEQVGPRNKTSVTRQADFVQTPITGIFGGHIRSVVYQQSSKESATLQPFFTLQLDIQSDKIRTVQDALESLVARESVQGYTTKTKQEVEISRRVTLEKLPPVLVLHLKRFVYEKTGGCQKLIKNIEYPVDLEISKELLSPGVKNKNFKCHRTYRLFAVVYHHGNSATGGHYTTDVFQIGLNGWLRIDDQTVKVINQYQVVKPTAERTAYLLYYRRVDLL
In short: as §1

USP15 = biological target: T6, USP15 (UniProt Q9Y4E8)
T6 sequence (whole entry): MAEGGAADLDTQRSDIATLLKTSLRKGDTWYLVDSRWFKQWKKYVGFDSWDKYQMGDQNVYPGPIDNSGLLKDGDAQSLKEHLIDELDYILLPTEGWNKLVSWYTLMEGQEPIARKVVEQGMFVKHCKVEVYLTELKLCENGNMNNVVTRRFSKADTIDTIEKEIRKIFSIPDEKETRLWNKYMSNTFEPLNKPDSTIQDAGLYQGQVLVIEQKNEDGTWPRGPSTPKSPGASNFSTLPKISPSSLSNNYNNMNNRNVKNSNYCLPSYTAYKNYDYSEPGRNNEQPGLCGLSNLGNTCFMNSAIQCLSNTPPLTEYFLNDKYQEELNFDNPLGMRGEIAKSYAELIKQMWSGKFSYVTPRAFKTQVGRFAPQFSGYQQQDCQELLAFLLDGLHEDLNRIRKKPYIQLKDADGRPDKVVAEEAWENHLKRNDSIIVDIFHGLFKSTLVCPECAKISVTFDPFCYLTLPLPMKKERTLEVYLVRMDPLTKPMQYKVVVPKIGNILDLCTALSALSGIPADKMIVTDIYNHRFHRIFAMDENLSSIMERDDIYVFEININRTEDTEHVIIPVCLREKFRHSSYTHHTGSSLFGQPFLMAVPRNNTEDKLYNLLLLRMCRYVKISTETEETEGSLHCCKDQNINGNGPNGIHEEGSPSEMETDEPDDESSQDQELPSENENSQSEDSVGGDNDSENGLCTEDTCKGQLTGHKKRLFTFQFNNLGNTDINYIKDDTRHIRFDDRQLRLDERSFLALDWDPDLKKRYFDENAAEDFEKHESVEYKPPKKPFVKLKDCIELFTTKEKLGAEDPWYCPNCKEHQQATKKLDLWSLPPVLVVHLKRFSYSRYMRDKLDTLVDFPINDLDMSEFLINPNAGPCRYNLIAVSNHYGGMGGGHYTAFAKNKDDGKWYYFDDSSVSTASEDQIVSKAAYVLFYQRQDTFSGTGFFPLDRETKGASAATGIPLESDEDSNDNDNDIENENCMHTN
In short: as §1

USP16 = USP16 (UniProt Q9Y5T5)
Chain of USP16 (Q9Y5T5 whole entry, looked up): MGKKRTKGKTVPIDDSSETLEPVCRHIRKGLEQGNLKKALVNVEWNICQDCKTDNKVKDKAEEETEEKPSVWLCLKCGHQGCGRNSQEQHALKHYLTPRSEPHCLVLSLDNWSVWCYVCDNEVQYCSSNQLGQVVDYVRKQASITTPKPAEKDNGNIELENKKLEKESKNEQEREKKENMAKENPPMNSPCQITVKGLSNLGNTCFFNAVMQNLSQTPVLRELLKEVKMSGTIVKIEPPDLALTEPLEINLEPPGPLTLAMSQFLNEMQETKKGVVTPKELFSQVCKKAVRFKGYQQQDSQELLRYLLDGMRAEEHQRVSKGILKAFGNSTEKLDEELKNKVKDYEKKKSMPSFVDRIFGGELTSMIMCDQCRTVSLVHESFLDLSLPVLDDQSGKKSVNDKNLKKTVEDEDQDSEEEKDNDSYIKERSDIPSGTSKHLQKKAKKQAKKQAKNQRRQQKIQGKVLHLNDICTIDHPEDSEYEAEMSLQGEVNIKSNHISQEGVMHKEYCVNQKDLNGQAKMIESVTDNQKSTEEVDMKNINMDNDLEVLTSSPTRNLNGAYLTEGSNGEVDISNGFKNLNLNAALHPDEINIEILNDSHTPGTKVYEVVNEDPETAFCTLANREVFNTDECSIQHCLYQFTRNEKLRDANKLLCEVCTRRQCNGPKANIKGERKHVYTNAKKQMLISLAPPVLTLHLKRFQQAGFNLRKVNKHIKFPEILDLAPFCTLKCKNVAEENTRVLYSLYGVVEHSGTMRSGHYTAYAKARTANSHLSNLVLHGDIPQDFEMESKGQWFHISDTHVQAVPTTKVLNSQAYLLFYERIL
In short: as §1

Measured: log2 ratio of Biotin-Ahx-Ub-VS probe labelling

Cc1ccc(CNC(=O)CCl)nc1C.Cl
active: UCHL1 -1.07
inactive: OTUD6B 0.146 | OTUD7B -0.314 | PRPF8 0.14 | PSMD7 -0.305 | UCHL3 0.499 | UCHL5 -0.0227 | USP10 -0.0933 | USP15 0.144 | USP16 0.174
